Hit rate of the full screen: of about 63,000 compounds, about 1,100 (1.7%) were called active. The list comes from a sample in which actives are over-represented; it also holds similar structures and randomly drawn compounds. Entries with a potency or affinity are not part of this list. A number with no mark means an inactive call.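 Rule for the calls: active = compounds whose percent cytotoxicity in the single-dose primary screen, scaled between solvent and toxic-drug controls, exceeds 50; inactive = the rest.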

This test can be described thus: viability loss of HPDE-C7K cells – cell-based, fluorescence, HTS, primary screen (AID 431).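 Note: 0% = DMSO solvent wells and 100% = doxorubicin-treated wells.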 Particulars: HPDE-C7K KRASV12 cells, Alamar Blue viability, 48 h; at 10 µM; active compounds read high. (The colour change of resazurin is a common sign of viable cells or microbes.)
`CCCCn1c(SCC(=O)Nc2nc(C)cs2)nnc1-c1cccnc1`: the cytotoxicity is 2.9%. As to `OCCNCC(O)Cn1ccc2ccccc21` (stereo not drawn), the cytotoxicity was -4.4%. Regarding `Oc1ccccc1-c1nc(N2CCN(Cc3ccccc3)CC2)c2ccccc2n1`, the cytotoxicity is 13%. On to `CN(C)CCCNc1ncnc2c1cnn2-c1ccccc1`, for which the cytotoxicity is 0.7%.

For the molecule `O=C(OCN1C(=O)c2ccccc2C1=O)c1ccccc1`, the cytotoxicity is 2.9%. In the case of `CCCCCCNC(=O)c1c(O)c2ccccc2[nH]c1=O`, the cytotoxicity was -1.5%.

With `COc1ccc(OCC(O)Cn2c(=N)n(Cc3ccccc3)c3ccccc32)cc1` (stereo not drawn), the cytotoxicity was 22.1%. `O=C(Nc1sc2c(c1C(=O)O)CCCC2)c1cccs1`: the cytotoxicity was 13.8%. Consider `Cc1cc(-c2ccccc2)nc(=O)[nH]1`, for which the cytotoxicity was -3%. As for `CCCCOc1ccccc1-c1cc(C(=O)O)[nH]n1`, the figure is -9.2%; as for `COc1ccc(NC(=O)CN2CCN(S(=O)(=O)c3ccc(C(C)C)cc3)CC2)cc1OC`, -1.5%. For `OCCN1CCN(C(=S)c2ccc(Cl)cc2)CC1`, the cytotoxicity is -18.6%. The same measure for `CN(C)S(=O)(=O)c1cccc(COC(=O)C2=COCCO2)c1`: -1.6%; for `Cc1ccc(NC(=O)CSc2nnc(-c3ccco3)c(-c3ccco3)n2)cc1`: 90.7% (active). `Cn1c(=O)c2c(SCc3ccccn3)nc(-c3ccccc3)nc2n(C)c1=O`: the cytotoxicity was 6.7%. The same measure for `Cc1cc(C)c2[nH]c(=O)c(C(c3nnnn3Cc3ccc4c(c3)OCO4)N3CCC(C)CC3)cc2c1` (stereo not drawn): -17.3%; for `CCc1nnc(NC(=O)CSc2nnc(Cc3cccn3C)n2C)s1`: 4%. Regarding `Cc1ccc(O)c(N=CC2=C(O)c3ccccc3C2=O)c1`, the cytotoxicity was 52.6% (active).

For the molecule `CCc1ccc2c(COC(=O)c3n[nH]c4ccccc34)cc(=O)oc2c1`, the cytotoxicity is 17.5%. The same measure for `O=C(c1ccco1)N1CCN(c2c(-c3ccccc3)c3cc(Cl)ccc3[nH]c2=O)CC1`: 81.6% (active). The same measure for `Cc1ccc(-c2cc(C(=O)N3CCN(c4ncccn4)CC3)c3ccccc3n2)cc1`: 58.8% (active).

Consider `O=C(Nc1ccccc1Cl)N1CCN(c2ccc3nnc(-c4ccc(F)cc4)n3n2)CC1`, for which the cytotoxicity was 19.5%. The same measure for `O=C(O)CSC1CC(=O)N(c2cccc(Cl)c2)C1=O` (stereo not drawn): -10.2%; for `CCOc1ccc(C2CC(=O)NC(SCC(=O)OC)=C2C#N)cc1` (stereo not drawn): -6.5%; for `Cc1ccccc1CS(=O)(=O)Cc1ccc(C(=O)NCCCN2CCCC2=O)o1`: -10.2%. Take `N#CCCCSc1nnc(-c2ccc(Cl)cc2)n1-c1ccccc1`: the cytotoxicity is -16.4%. With `Cc1ccc(Cl)cc1N1CCN(C(CC(C)C)c2nnnn2CC2CCCO2)CC1` (stereo not drawn), the cytotoxicity is 39.6%. As for `O=C(Nc1ccc2c(c1)OCCO2)C1CCN(C(=O)c2ccc(Br)cc2)CC1`, the figure is 4.7%; as for `O=C(NCCCNC(=O)c1ccccn1)c1ccccn1`, 9.7%.

For `Cc1cccc(CN2CCN(C(=O)c3ccccc3F)CC2)c1`, the cytotoxicity is -6.8%. As to `C=CCn1c(N)nc2ccccc21`, the cytotoxicity was -9.7%. The same measure for `COc1ccc(-c2nc(N)ncc2Oc2ccccc2Br)c(O)c1`: 3.7%; for `Cc1ccc(-c2nc3cc(C)ccc3o2)cc1`: 8.8%. The same measure for `Cc1cccc(OCC(O)Cn2c(NCCCOC(C)C)nc3c2c(=O)[nH]c(=O)n3C)c1` (stereo not drawn): -8%; for `CCOC(=O)c1c(NC(N)=O)sc(C)c1C`: 7.3%.

With `Cc1ccccc1S(=O)(=O)Cc1ccc(C(=O)N2CCN(c3ncccn3)CC2)o1`, the cytotoxicity was -21.5%. In the case of `Cc1ccccc1Cn1cc(NC(=O)c2noc3c2CC(C(C)(C)C)CC3)cn1` (stereo not drawn), the cytotoxicity is -6.5%. `N#Cc1c(NC(=O)CN2CCOCC2)oc(-c2ccccc2)c1-c1ccccc1`: the cytotoxicity was 10.6%. Take `COC(=O)C1=C(C)NC(C)=C(C(=O)OC)C1c1ccc(OC(=O)c2ccco2)cc1`: the cytotoxicity is 11%.

For `CC(CN1CCOCC1)OC(=O)c1ccc2c(c1)OCCO2` (stereo not drawn), the cytotoxicity is 9.2%. The same measure for `Cc1noc(C)c1COC(=O)CCc1nc2ccccc2s1`: -2.7%. The same measure for `C=CCN(CC=C)S(=O)(=O)c1ccc2nc(NC(=O)C(C)C)sc2c1`: 69.9% (active); for `COc1ccc(-n2cnnc2SCC(=O)N(C)C2CCS(=O)(=O)C2)cc1` (stereo not drawn): 3.5%; for `O=C(CCCn1c(=S)[nH]c2cc3c(cc2c1=O)OCO3)N1CCN(c2ncccn2)CC1`: -12.6%.

Regarding `COc1ccccc1-c1cc(C(F)(F)F)nc(S(=O)(=O)CCCC(=O)Nc2cc(C)on2)n1`, the cytotoxicity is 27.3%.

Turning to `Cc1ccc(CNc2nc3c([nH]2)c(=O)n(C)c(=O)n3C)cc1`, the cytotoxicity was -19.3%. As for `COc1ccc(CCNC(=O)c2cnn3cccnc23)cc1OC`, the figure is -0.5%; as for `COC(=O)C(C)NS(=O)(=O)c1ccc(NC(C)=O)cc1` (stereo not drawn), -26.3%. The same measure for `C[C@]12CC[C@@H]3c4ccc(O[C@@H]5O[C@H](C(=O)O)[C@@H](O)[C@H](O)[C@H]5O)cc4CC[C@H]3[C@@H]1C[C@@H](O)[C@@H]2O`: -13.5%; for `Cc1cc(C(=O)NCCN2CCN(c3cccc(Cl)c3)CC2)n(-c2ccccc2)n1`: 60.3% (active); for `COc1cc(C(=O)Nc2cccc(-c3nc4cc(C)ccc4o3)c2)cc(OC)c1OC`: 43.8%.

As for `CCOC(=O)Cc1cc(=O)n(-c2nc3ccccc3s2)[nH]1`, the cytotoxicity was 79.8% (active).

Regarding `CCCOC(=O)Nc1ccc(S(=O)(=O)Nn2cnnc2)cc1`, the cytotoxicity was 5.7%. For `CCCCC(=O)Nc1ccc2c(c1)nc1n2CCOC1`, the cytotoxicity is -4.8%. The same measure for `CC1CC(C)CN(S(=O)(=O)c2ccc3c(c2)oc(=O)n3CC(=O)N2CCOCC2)C1` (stereo not drawn): 2.5%; for `CC1=Nn2c(nnc2C2CCCCC2)SC1`: -19%; for `C/C=C/Cn1c(SCc2ccccc2)nc2c1c(=O)[nH]c(=O)n2C`: 1.2%. Turning to `CCOC(=O)c1ccccc1NC(=O)COC`, the cytotoxicity is -2.8%. The same measure for `COc1ccc(-c2[nH]ncc2Oc2ccccc2OC)c(O)c1`: 42.5%. As for `Cc1ccc(S(=O)(=O)Nc2cccc(-c3cn4ccsc4n3)c2)cc1`, the figure is 64% (active); as for `CC1(C)CNC(=O)c2sc(NC(=O)CN3CCOCC3)nc2C1`, 0.1%; as for `Cc1cc(Nc2ccc(Br)cc2F)n2nc(C)nc2n1`, 3.9%. As for `COc1ccc(Cl)cc1CN1CCN(c2nc(C)cc(C)c2C#N)CC1`, the figure is 22.3%; as for `CCOc1ccc(N(CC(=O)NC2CCCC2)S(=O)(=O)c2c(C)noc2C)cc1`, 4.7%; as for `CC(C)(C)c1ccc(C(O)CCCN2CCC(C(O)(c3ccccc3)c3ccccc3)CC2)cc1` (stereo not drawn), 121% (active).

In the case of `COc1cc(OC)cc(C(=O)Nc2ccc(-c3nc4ccccc4o3)cc2)c1`, the cytotoxicity is 73.9% (active). The same measure for `FC(F)(F)c1cccc(-c2ccc(-c3csnn3)o2)c1`: -13.4%.

Turning to `CC(O)c1ccc2c(c1)OCCOCCN(C)CCOCCO2` (stereo not drawn), the cytotoxicity is -3.4%. As for `CCOc1ccccc1Oc1ccc(C(F)(F)F)cn1`, the figure is -8.8%; as for `CC1(C)Cc2c(c(N3CCCC3)nc3sc4c(N5CCN(CCO)CC5)ncnc4c23)CO1`, 67.8% (active); as for `CC(C)c1nc2sc3c(NCc4ccco4)ncnc3c2c2c1COC(C)(C)C2`, -13.3%. As for `O=C(Nc1ccc2c(c1)OCO2)Nc1ccc(Br)cn1`, the figure is 21.3%; as for `Cc1ccc(Cn2c(-n3nc(C)cc3C)nc3c2c(=O)[nH]c(=O)n3C)cc1`, 5%; as for `Cc1cc(Cl)ccc1OC(C)C(=O)Nc1ccccc1N1CCOCC1` (stereo not drawn), -12.8%. As for `CN(C)CCCNC(=O)CCC1CCCCC1`, the cytotoxicity was 1.5%. As for `CCN1C(=O)CS/C1=N\c1nccs1`, the figure is -4.6%; as for `COc1ccc(NC(=O)Cn2nnc(-c3ccccc3NC(=O)c3cccs3)n2)cc1`, 9.5%; as for `c1ccc(CN2CCN(c3ncnc4c3[nH]c3ccccc34)CC2)cc1`, 119% (active). The same measure for `Cc1cc(C(=O)CSc2nc3ccccc3n2CCC#N)c(C)n1Cc1cccs1`: -13.5%; for `Nc1nonc1C(=O)NCCNC(=O)c1ccccc1F`: 2.3%; for `O=C(OC(C(=O)NCC1CCCO1)c1ccccc1F)c1ccco1` (stereo not drawn): 8.7%.

Turning to `CCCCc1ccc(NC(=O)CSC2=C(C#N)C(c3ccco3)C3=C(CCCC3=O)N2)cc1` (stereo not drawn), the cytotoxicity was 79.6% (active).

On to `Cn1c(-c2cc(Br)ccc2O)n[nH]c1=S`, for which the cytotoxicity is 0.6%.

`Cc1cccc(S(=O)(=O)c2c(N)n(/N=C/c3ccco3)c3nc4ccccc4nc23)c1`: the cytotoxicity is 17.6%. The same measure for `CCOC(=O)c1ccccc1NC(=O)CN1CCC(n2nnc3cc(F)ccc32)CC1`: 15.3%; for `COC(=O)c1ccc2[nH]c(C)cc(=O)c2c1`: -3.5%; for `CC(C)(C)c1cc(CN2CCN(CCO)CC2)cc(C(C)(C)C)c1O`: -4.4%.

Consider `c1cnc(NCCNc2ncccn2)nc1`, for which the cytotoxicity was -5.3%.

For the molecule `CCOc1ccccc1C1CC(=O)Nc2cc3c(cc21)OCO3` (stereo not drawn), the cytotoxicity was 55.9% (active). The same measure for `COCCNC(=O)c1ccc(NS(C)(=O)=O)cc1`: -8%; for `Cc1ccc2nc(-c3ccccn3)oc2c1`: 9.5%. As to `O=C(Nc1ccc(N2CCOCC2)c(Cl)c1)c1cccc(F)c1`, the cytotoxicity is 31.3%. The same measure for `CC(=O)c1cc(F)c(N2CCCC2)cc1C`: -6.1%; for `CSC1=C(C#N)C2(CCCC2)C(C#N)=C(N)N1`: 30.6%; for `COc1ccc2c(c1)CCc1c(C(=O)NCc3ccc(F)cc3)noc1-2`: 1.6%. In the case of `CC1Cc2ccccc2N1C(=O)c1cc2c(=O)n3ccccc3nc2n1C` (stereo not drawn), the cytotoxicity was 3.6%. In the case of `COc1ccc(NC(=O)N2CCCC(c3nc(-c4ccc(C(C)C)cc4)no3)C2)cc1` (stereo not drawn), the cytotoxicity was 65.6% (active). As for `CC1CCN(c2nnc(N3CCC(C)CC3)c3ccccc23)CC1`, the figure is -2.9%.

For the origin of these results see PubChem BioAssay AID431 (Sanford-Burnham Center for Chemical Genomics, 2006).
